Results on 15 compounds are retold here after PubChem BioAssay AID1347041 (National Center for Advancing Translational Sciences (NCATS), 2019).

Molecules are shown by their SMILES. Hit rate of the full screen: of about 480,000 compounds, about 740 (0.15%) were called active. This excerpt belongs to a sample that is enriched for actives. Values without a mark were called inactive. No stated cut-off is given here; in the data, active means activity change below about -30%; inconclusive means mostly about -25% to -30%; inactive means weaker than that.

This experiment concerns the target L-lactate dehydrogenase A chain (Homo sapiens) (UniProt P00338). Briefly: qHTS assay for inhibitors of human lactate dehydrogenase. Further: values are at about 110 or 230 µM. As to conditions: purified LDHA, NADH/diaphorase-resazurin fluorescence; stronger effect = lower value. The text has this:
LDH is a key glycolytic enzyme that catalyzes the final step in the glycolytic pathway, reducing pyruvate to lactate and regenerating NAD+ equivalents necessary for continued glycolysis. LDHA has been linked to the carcinogenesis and malignancy in numerous forms of cancers and many other diseases. Consequently, both pharma and academia have invested in significant research efforts to identify small molecule therapeutics. Such attempts have been stalled or abandoned due to limited success in discovering potent and drug-like inhibitors that can be utilized to validate LDHA in vivo as a drug target, a necessary step toward advancing such a molecule towards the clinic Towards this goal we designed and performed a quantitative high-throughput screening (qHTS) campaign to discover novel compounds that are potent inhibitors of LDHA enzyme activity and cancer cell line growth.
The assay was optimized to 1536-well plates. Briefly, 3 µL of human lactate dehydrogenase 5 (#A38558H, Meridian Life Science, Inc., Memphis, TN) in LDH assay buffer (200 mM Tris HCl pH 7.4, 100 microM EDTA and 0.01% Tween-20) was added to a black solid bottom 1536-well assay plate (Greiner Bio-One) using a BioRAPTR FRD dispenser (Beckman Coulter, Brea, CA). A 1536-well pintool dispenser outfitted with 20 nL pins (Wako Automation, San Diego, CA) was used to transfer 23 nL of DMSO-solubilized compound (both library and vehicle controls) to each 1536-well assay plate. Following compound transfer, 1 µL of substrate solution containing NADH and sodium pyruvate (Sigma-Aldrich, St. Louis, MO) in LDH assay buffer was dispensed via BioRAPTR FRD to initiate the reaction. Final concentrations in the 4 microL reaction volume were 2 nM LDHA enzyme, 0.06 mM NADH and 0.2 mM sodium pyruvate. Following a 5 minute incubation period at room temperature, 1 µL of detection reagent (C. kluyveri diaphorase (Sigma-Aldrich) and resazurin sodium salt (Sigma-Aldrich) in LDH assay buffer) was added to a total volume of 5 µL. Final concentrations of detection reagents were 0.133 mg/mL diaphorase and 37 µM resazurin. Plates were immediately transferred to a ViewLux microplate imager (PerkinElmer, Waltham, MA), and any resulting resorufin fluorescence was measured (ex540, em590 nm) at 0 and 20 minutes. Fluorescence was normalized using enzyme-free and DMSO-treated control wells on each plate.
In general terms: Quantitative high-throughput screening tests each substance at several concentrations.
As for `Cc1nc(CN2CCNCC2)cs1`, the activity change was 0.726%.
As for `O=C(O)COc1ccccc1/C=C1\C(=O)NC(=O)N(CCC2=CCCCC2)C1=O`, the activity change was -34.5% (active).
For `Cc1[nH]nc2c1C(c1ccc(C(=O)O)cc1)SCC(=O)N2` (stereo not given), the activity change is 4.1%.
The result for `C[N+]12CN3CN(CN(C3)C1)C2` reads -52.1% (active); that for `Cc1c(-c2ccc(Br)cc2)c(=O)oc2ccc(OC(=O)N(C)C)cc12`, 8.34%; that for `C=CCN1C(=O)NC(=O)/C(=C/c2ccc(OCC(=O)Nc3ccc(C)cc3)cc2)C1=O`, -1.94%.
The result for `N/C(=N\N=C\c1ccco1)N[N+](=O)[O-]` reads 6.01%; that for `COc1ccccc1N=C1SCCCN1C`, -34.1% (active).
Regarding `ClCc1cccnc1`, the activity change is -7.12%.
The result for `CCOC(=O)C1=C(N)OC(C)=C(C(=O)OC(C)C)C12C(=O)Nc1ccc(Br)cc12` (stereo not given) reads 12.9%; that for `Cc1ccc(C2(O)CC(C)N(C)CC2C)c(C)c1` (stereo not given), 1.58%; that for `COC(=O)C(O)(c1ccc(N(C)C(=O)O/N=C(/C)Cl)cc1)C(F)(F)F` (stereo not given), 1.08%.
The result for `O=C(COc1ccc2c(=O)c(-c3ccccc3)coc2c1)N1CCN(CCO)CC1` reads 3.12%; that for `COc1cc(-c2c(C#N)c(N)nc3c2c(=O)nc2sccn23)ccc1OCc1ccccc1C`, 6.76%.
The result for `CCN1CCN(C(=O)COc2ccc3c(=O)c(Oc4ccccc4)c(C)oc3c2)CC1` reads -13.1%.
